Measured values reported in PubChem BioAssay (NCI).
About 83,000 compounds went through this panel and 20% of them were active in at least one assay; those are over-represented in the sample as a whole.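 A percent growth of 40 corresponds to 60% growth inhibition; 0 means no net growth; -100 means all cells died. Active threshold: below 10.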 A number with no mark means an inactive call. The source made the active and inactive calls.

What follows are molecules tested on MDA-MB-468 breast (assay: NCI-60 one-dose screen, 48 h (100 = growth as untreated, 0 = no growth, -100 = all killed)). Conditions: 10 µM unless noted.

SMILES | growth
Cn1cnc([N+](=O)[O-])c1S(=O)(=O)Oc1ccccc1 | 77.4%
COc1ccc(/C=C2/C(=O)Nc3cc(Cl)c(-c4csc(N)n4)cc32)cc1 | 0.87% (active)
COc1ccc(Cn2cc(Cn3cc(C=C4C(=O)NC(=O)NC4=O)c4ccccc43)nn2)cc1 | 18.5%
Cc1cccc(/C=C/c2c(C(=O)/C=C/c3ccccc3)c(C)nc3ccccc23)c1 | -51.1% (active)
